Source: PubChem (National Center for Advancing Translational Sciences (NCATS))
Only a selection was taken, and hits are over-represented in it overall.
15-hLO-2 inh = inhibitors of human 15-lipoxygenase 2 (ALOX15B) | O15296 | purified 15hLO-2, xylenol orange hydroperoxide absorbance | Potency, µM (top dose mostly 57.1 µM), for inactives: at the highest dose activity change, negative = inhibition, most hits filed as inhibitors | hit rate 0.56% among 110,000; also: potency is read from the fitted curve at half-maximal effect; nearly all actives have a fitted effect of over 60% in size
Target sequence (O15296 whole entry, looked up): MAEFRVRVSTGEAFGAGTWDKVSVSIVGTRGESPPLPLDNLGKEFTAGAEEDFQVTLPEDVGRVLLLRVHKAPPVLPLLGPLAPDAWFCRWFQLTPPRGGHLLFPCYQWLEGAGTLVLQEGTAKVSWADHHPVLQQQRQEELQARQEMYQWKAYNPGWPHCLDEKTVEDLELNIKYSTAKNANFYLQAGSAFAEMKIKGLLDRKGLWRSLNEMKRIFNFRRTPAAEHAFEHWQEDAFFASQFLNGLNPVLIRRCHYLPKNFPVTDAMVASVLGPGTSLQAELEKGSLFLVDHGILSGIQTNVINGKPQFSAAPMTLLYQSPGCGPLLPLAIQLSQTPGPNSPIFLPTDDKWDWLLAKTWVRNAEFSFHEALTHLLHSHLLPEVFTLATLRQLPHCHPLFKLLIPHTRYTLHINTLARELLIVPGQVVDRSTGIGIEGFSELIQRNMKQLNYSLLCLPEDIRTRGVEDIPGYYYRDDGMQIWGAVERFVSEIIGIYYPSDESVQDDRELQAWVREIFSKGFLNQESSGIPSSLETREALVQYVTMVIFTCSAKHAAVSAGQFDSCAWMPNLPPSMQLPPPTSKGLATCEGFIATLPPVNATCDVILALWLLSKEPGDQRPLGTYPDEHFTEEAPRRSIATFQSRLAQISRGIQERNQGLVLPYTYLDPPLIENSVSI
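Enzyme 50 nM, AA 45 uM, 25 mM Hepes pH 7.5 + 0.01% Triton X-100; cpd preinc 15 min RT, rxn 90 min RT; stop/detect with 200 uM XO + 300 uM Fe(II) in 50 mM H2SO4, 30 min; A573/A405.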
12-hLO inh = inhibitors of human 12-lipoxygenase (ALOX12); P18054; purified 12-hLO, xylenol orange hydroperoxide absorbance; Potency, µM (highest dose often 57.1 µM), inactives show top-dose activity change, negative = inhibition, usual class: inhibitors; hit rate 0.12% among 150,000; also: potency is read from the fitted curve at half-maximal effect; nearly all actives have a fitted effect of over 55% in size
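Lipoxygenase turnover measured by absorbance at 573 and 405 nm after Fe-XO development. Human 12hLO 150 nM, arachidonate 40 uM, pH 7.0 Hepes buffer with detergent; 15 min compound preincubation, 30 min reaction.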
IMPase Li inh = IMPase inhibition in cells with lithium potentiation | CHO-M1 cells, IP1 TR-FRET (IP-One), carbachol + lithium | Potency, µM (doses to about 59.4 µM), without a hit: at the highest dose activity, negative = IMPase inhibition, hits mostly inhibitors | hit rate 0.35% among 210,000 | AID 1457;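 also: IP1 builds up when IMPase is blocked and the TR-FRET signal falls; potency is read from the fitted curve at half-maximal effect; plate controls were basal vehicle for no effect and high inhibitor control for full effect; nearly all actives have a fitted effect of over 50% in size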
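Test compounds were applied to CHO-M1 cells previously cultured for 16–30 h at 2000 per well. A small lithium amount accompanied them; after 30 min at 37C, IP1 was quantified by TR-FRET.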
IMPase cell inh = membrane-permeable compound that blocks inositol monophosphatase; inhibition (IP1 accumulation), % at 46.1 µM; P97697; AID 901; CHO-M1 cells, IP1 accumulation, HTRF TR-FRET ratio; 120,000 tested, under 10 active; active = well fitted curve in the direction sought with a large enough effect in the signal ratio, not every such curve was filed as active; inconclusive = small, poorly fitted or top-dose-only effect, or a change in a side signal; inactive = no such curve, though single readings can be large or run the other way; the % refers to the signal ratio;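 also: cells stimulated with carbachol in lithium chloride buffer; plate controls were DMSO basal wells for no effect and reference inhibitor wells for full effect; higher means more IMPase inhibition seen as more IP1 and lower FRET ratio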
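CHO-M1, 2000 cells/well, cultured 16–30 h; cpd up to 46 uM; carbachol (50 uM solution, stimulation buffer w/ 50 mM LiCl, pH 7.4), 30 min 37C; IP-One TR-FRET, 10 min RT; Ex 320/Em 665, 620; Hill-fit AC50.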
PNC inhibitor = blocks assembly of the perinucleolar compartment | PC3M PTB-GFP, PNC prevalence imaging, 16 h; stronger effect = lower value | activity change (PNC), negative = inhibition, % at 10 µM | hit rate 3.1% among 140,000 | AID 2417;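 active = readout at or below -70, meaning at least 70% loss of cells showing the perinucleolar compartment, a nuclear body marking cancer cells; inconclusive = readout between -30 and a set limit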;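 also: plate controls were DMSO wells for no effect and camptothecin positive control wells for full effect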
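PC3M cells stably expressing PTB-GFP, 750–1000 cells/well, treated 16 h at 37 °C with compound (23 nl of library stock), in duplicate. After paraformaldehyde fixation and Hoechst stain, imaged at 20x; PNC prevalence scored by image analysis.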
Active calls of the source: *; ? = inconclusive; nt = no result given; [ ] = remark or other dose. Unless noted, calls follow the shape of the dose curve; as a rule, active = well fitted curve in the direction sought with a large enough effect; inconclusive = small, poorly fitted or top-dose-only effect, or another doubt; inactive = no such curve, though single readings can be large; an effect the other way counts as inactive or inconclusive. Unless noted, % is scaled to controls: 0 for no effect and ±100 for the full control effect.

SMILES | 15-hLO-2 inh | 12-hLO inh | IMPase Li inh | IMPase cell inh | PNC inhibitor
O=C(O)c1ccc(Cl)c(S(=O)(=O)Nc2ccccc2)c1 | nt | -3% | nt | nt | nt
Cc1ccc(OCC2Cn3c(nc4c3c(=O)[nH]c(=O)n4C)O2)cc1 (stereo not given) | 5% | 0% | 0% | 6 | -103*
COc1c(C=O)c(O)cc2c1C(=O)c1ccccc1C2=O | nt | nt | -14% | nt | nt
CCC(Sc1nc(-c2ccccc2)c(C#N)c(=O)[nH]1)C(=O)Nc1cc(C)on1 (stereo not given) | -2% | -4% | 11µM* | ? | ?
O=C(Nc1ccccc1)N1CCC2(CC1)CCN(S(=O)(=O)c1ccccc1)CC2 | 4% | -1% | -5% | nt | nt
CCCCNc1nc(C)nc2c1nc(-c1ccccc1)n2CCCN(CC)CC | 33% | 2% | 3% | nt | nt
COc1nc(Cl)nc(Cl)c1Cl (tested in a mixture with another compound) | 2%[11.4 µM] | 8%[11.4 µM] | -2% | nt | nt
CCOC(=O)C1=C(c2ccccc2)NC(=S)NC1c1cc([N+](=O)[O-])ccc1OC (stereo not given) | 25µM* | -20% | 11%[38.3 µM] | 1 | -8
COc1ccc(OCCn2cc(C(=O)c3ccco3)c3ccccc32)cc1 | nt | nt | nt | 6 | nt
C[C@H](CCC(=O)NCC(=O)O)C1CC[C@H]2[C@H]3C(C[C@H](O)[C@]12C)[C@@]1(C)CC[C@@H](O)C[C@H]1C[C@H]3O (stereo not given in full) | nt | nt | -4% | nt | nt
CC(C)OCC1CC(CC(=O)NC(=S)Nc2cccc([N+](=O)[O-])c2)C(=O)O1 (stereo not given) | nt | 0% | 9% | -8 | -100*
COc1ccccc1/C=C\C=N\n1c(C2CCCCC2)n[nH]c1=S | 13µM* | -9% | 9%[38.3 µM] | 5 | 7
COc1cc([C@@H]2c3cc4c(cc3C(OC3OC5COC(C)OC5C(O)C3O)C3COC(=O)[C@@H]32)OCO4)cc(OC)c1O (stereo not given in full) | nt | nt | 9% | nt | nt
CC12CCC(c3n[nH]c(=S)nc31)C2(C)C (stereo not given) | nt | -2% | 0% | nt | -113*
Clc1cccc(-c2cc3nc4c(c(N5CCN(c6cnccn6)CC5)n3n2)CCCC4)c1 | nt | -4% | 19% | -3 | -100*
Cc1cc2occ(CC(=O)Nc3nnc(C4CC4)s3)c2cc1C | -22% | -5% | ? | 1 | -13
CNC(=O)[C@H]1O[C@@H](n2cnc3c(N)ncnc32)[C@H](O)[C@H]1O | nt | nt | -15% | nt | nt
COc1ccc(NC(=O)Nc2cc(C)ccc2OC)cc1 | 1%[2.29 µM] | 1% | -1%[38.3 µM] | 5 | -82*
Cc1ccc(C(C)C)c(OCc2ccc(C(=O)N/N=C/c3ccc(O)cc3O)cc2)c1 | nt | 2% | 0% | 0 | -89*
COc1ccc(OCC(O)Cn2c(Nc3ccccc3)nc3c2c(=O)n(C)c(=O)n3C)cc1 (stereo not given) | -7% | 1% | -6%[38.3 µM] | 6 | -83*
COc1cc(OC)c(NC(=O)Nc2c(C)n(C)n(-c3ccccc3)c2=O)cc1Cl | nt | nt | nt | 13 | nt
Cc1ccc(/C(C#N)=C\c2ccc(N3CCOCC3)o2)cc1 | 13µM* | -24% | 25% | 4 | -26
CC(=O)Nc1cccc(NC(=O)c2ccc(Br)cc2)c1 | nt | nt | 26% | nt | nt
CCOC(=O)CSc1nc2sc3c(c2c(=O)n1-c1ccc(OC)cc1)CC(C(C)C)OC3 (stereo not given) | nt | nt | nt | 3 | nt
O=C(N/N=C/C=C/c1ccccc1)c1n[nH]c2c1CCC2 | -3% | -1% | 14%[38.3 µM] | 3 | -98*
SMILES | 15-hLO-2 inh | 12-hLO inh | IMPase Li inh | IMPase cell inh | PNC inhibitor
O=c1c2ccccc2nc(SCc2cc([N+](=O)[O-])cc3c2OCOC3)n1-c1ccccc1 | nt | -3% | 2% | nt | -92*
CC[C@@]12CCCN3CCc4c(n(c5ccccc45)[C@](O)(C(=O)OC)C1)[C@H]32 | 2% | -1% | 13% | 4 | nt
Nc1ccc(S(=O)(=O)O)cc1 | -10% | 1% | 13% | nt | nt
Cc1ccccc1NS(=O)(=O)c1ccc(N2CCCC2=O)cc1 | -5% | -1% | 6%[38.3 µM] | 10 | ?
COCCn1c(=O)c(-c2ccc(Cl)cc2)nc2cnc(N3CCOCC3)nc21 | -4% | nt | -22% | nt | nt
COc1ccc(NC(=O)c2cc(-c3ccco3)on2)cc1 | nt | nt | -15% | nt | nt
NCCC[C@@H](CC(=O)N[C@@H]1CCNC[C@H]1C(=O)N[C@H](CC(=O)N[C@@H](CCC(=O)O)CC(=O)O)Cc1c[nH]c2ccccc12)NC(=O)C[C@H](Cc1c[nH]c2ccccc12)NC(=O)[C@@H]1CNCC[C@H]1N | nt | 0% | 5% | nt | nt
COc1cccc(Nc2ncc3nc(CCc4ccccc4)c(=O)n(C)c3n2)c1 | -3% | nt | -3% | nt | nt
N#Cc1c(-c2ccccc2)nc(SCC(=O)NC2CCCCC2)[nH]c1=O | nt | nt | 10µM* | nt | nt
O=C1CC(c2ccccc2F)c2cc3c(cc2N1)CCC3 (stereo not given) | -2% | -1% | 6%[38.3 µM] | 5 | -9
CCCC(=O)Nc1cc(-c2nnc3c4ccccc4c(C)nn23)ccc1C | nt | nt | nt | -1 | nt
Cc1nn(-c2nc3ccccc3s2)c(C)c1Oc1ccccc1O | nt | -12% | 3% | 14 | -100*
CC(=O)N=c1sc2ccccc2n1C | -7% | 3% | -3%[38.3 µM] | 0 | -5
Cc1oc2cc(O)cc(C)c2c(=O)c1-c1cnn(-c2ccccc2)c1 | 3%[2.29 µM] | -11% | 16%[38.3 µM] | 9 | -115*
COC(=O)c1cc(C#N)c(NCc2ccc(Cl)cc2Cl)nc1C | -12% | -3% | 8.9µM* | -6 | 32
CC(=O)[C@H](C(=N)C#N)C(=O)Nc1ccccc1 | 7%[11.4 µM] | 5%[11.4 µM] | 0% | nt | nt
CCN=c1scc(-c2ccc(F)cc2)n1/N=C/c1ccccn1 | nt | nt | 8% | nt | nt
Cc1ccc(C(=O)C2=C(O)C(=O)N(c3ncccn3)C2c2ccc(Cl)cc2)o1 (stereo not given) | nt | 15% | 13µM* | ? | 100
COc1ccc(N2C(=O)CC(Sc3nnc(-c4ccccc4)o3)C2=O)cc1 (stereo not given) | -23% | -10% | 8.9µM* | ? | ?
Cc1cccc(C)c1Nc1c(-c2ccc(Cl)s2)nc2ncccn12 | nt | nt | nt | -15 | nt
Cc1nc2ncnn2c(N2CCC(C(=O)NC3CCCC3)CC2)c1Cc1ccccc1 | -1% | -1% | 21%[38.3 µM] | 3 | 42
N/C(=N\O)c1cn([C@@H]2O[C@@H](CO)[C@H](O)[C@@H]2O)c2ncnc(NO)c12 | -6%[11.4 µM] | 0%[11.4 µM] | 7% | nt | nt
CNC(=O)NC(=O)CSc1nc(-c2cccs2)c(C#N)c(=O)[nH]1 | nt | nt | 5µM* | nt | nt
CCn1c(COc2ccc(C)cc2)nnc1SCC(=O)C(C)(C)C | -4% | -2% | -9%[38.3 µM] | -3 | -18
CCOc1ccc(C2=NNC(c3cccs3)=Nc3ccc(OC)cc32)cc1OCC | nt | -6% | 13% | -5 | -100*
SMILES | 15-hLO-2 inh | 12-hLO inh | IMPase Li inh | IMPase cell inh | PNC inhibitor
COC(=O)N[C@@H](CCc1ccccc1)/C(C(=O)OC)=C(\C)NCc1ccccc1 | nt | 1% | 12% | nt | nt
CCOC(=O)C1CCN(C(=O)COc2ccc(Br)cc2)CC1 | -4% | -4% | 20%[38.3 µM] | 0 | -97*
CCOC(=O)C1CCN(C(=O)COc2cccc(C)c2)CC1 | -2% | 1% | 11%[38.3 µM] | -7 | -85*
Oc1c(Cl)cc(Cl)cc1Sc1cc(Cl)cc(Cl)c1O | 6.3µM* | ? | 8% | nt | 32
CCNc1ncc2nc(-c3ccc(OC)cc3)c(=O)n(CCC#N)c2n1 | -9% | nt | -14% | nt | nt
CCOC(=O)c1c(-c2cccs2)csc1NC(=O)CC(C)C | 2% | -1% | 42%[38.3 µM] | 6 | 12
CCc1ccc(Oc2c(C(F)(F)F)oc3c(CN4CCN(C)CC4)c(O)ccc3c2=O)cc1 | nt | nt | nt | -5 | nt
